The text below walks through data of PubChem BioAssay (Tox21).

Molecules are shown by their SMILES. Results filed as inconclusive are left out. Some structures have more than one record in an assay (separate samples or runs), and their calls can disagree. Active and inactive are the calls of the source. Unless noted, the call rests on the fitted dose curve; in most records, active means well fitted curve in the direction sought with a large enough effect in the repeat runs; inconclusive means weak or mixed curves; inactive means no such curve, though single readings can be large; an effect the other way counts as inactive or inconclusive.

The nature of test [1]: qHTS assay to identify aromatase inhibitors - cell viability counter screen (AID 743084).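 Further: cells stimulated with testosterone during compound exposure; nearly all actives have a fitted effect of over 55% in size.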 Further: potency means the concentration at half of the fitted maximal effect.
Test [2] deals with Aryl hydrocarbon receptor (Homo sapiens) (UniProt P35869). Kind of test: qHTS assay to identify small molecule that activate the aryl hydrocarbon receptor (AhR) signaling pathway (AID 743085).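 Further: HG2L7.5c1 human HepG2 liver cells with stably integrated DRE-driven firefly reporter; series mostly up to about 70 µM; nearly all actives have a fitted effect of over 15% in size.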 An outline of the steps: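 Luminescence (ONE-Glo) from a dioxin-responsive-element luciferase reporter in HG2L7.5c1 HepG2 cells after 24 hr compound exposure at 37C; viability measured by CellTiter-Fluor fluorescence beforehand.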

A short description of test [3]: qHTS assay to identify small molecule that activate the aryl hydrocarbon receptor (AhR) signaling pathway - cell viability counter screen (AID 743086). Further: nearly all actives have a fitted effect of over 45% in size. Further: potency means the concentration at half of the fitted maximal effect. The essentials:
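Cytotoxicity counter screen: CellTiter-Fluor signal (30 min, 37 C) in 4000 HepG2 cells/well carrying the DRE-luciferase reporter, following 24 h compound exposure at 37 C.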

Test [4] concerns the target Peroxisome proliferator-activated receptor gamma (Homo sapiens) (UniProt P37231). Kind of test: qHTS assay to identify small molecule agonists of the peroxisome proliferator-activated receptor gamma (PPARg) signaling pathway (AID 743094; active means well fitted activation curve with a large enough effect in the signal ratio in the repeat runs, not every such curve was filed as active; the % refers to the signal ratio). An outline of the steps:
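GeneBLAzer PPARg UAS-bla HEK293H cells were plated, rested 5 h, then exposed to compounds for 17 h at 37C. Beta-lactamase activity was read by LiveBLAzer B/G FRET substrate fluorescence after 1 h at room temperature.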

The target is the same in test [5]. Kind of test: qHTS assay to identify small molecule antagonists of the peroxisome proliferator-activated receptor gamma (PPARg) signaling pathway (AID 743191; calls by dose curve; further: series mostly up to about 63 µM; nearly all actives have a fitted effect of over 30% in size). An outline of the steps:
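Beta-lactamase reporter under UAS control in HEK293H PPARg-bla cells; compound treatment 17 h at 37C. Read-out: fluorescence intensity after 1 h room-temperature incubation with LiveBLAzer B/G FRET substrate.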

Test [6] can be described thus: qHTS assay to identify small molecule antagonists of the peroxisome proliferator-activated receptor gamma (PPARg) signaling pathway - cell viability counter screen (AID 743194). Further: nearly all actives have a fitted effect of over 55% in size. The note with it: Potency: co-treated with 50 nM rosiglitazone. An outline of the steps: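 Viability was measured as CellTiter-Glo luminescence in GeneBLAzer PPARg UAS-bla HEK293H cells. These cells had been exposed 17 h at 37 C to compounds together with rosiglitazone at 50 nM final, with the beta-lactamase readout taken in the same wells.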
In general terms: Quantitative high-throughput screening tests each substance at several concentrations.

The nature of test [7]: qHTS assay for small molecule activators of the heat shock response signaling pathway (AID 743210; active means well fitted activation curve with a large enough effect in the signal ratio in the repeat runs, with a control signal flat, not every such curve was filed as active; the % refers to the signal ratio;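 further: HeLa cells with beta-lactamase reporter driven by heat shock elements; series mostly up to about 63 µM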). The essentials:
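In HSE-bla HeLa cells, 5 h compound incubation (37 C) precedes addition of LiveBLAzer B/G substrate; after 2.5 h at room temperature, fluorescence intensity indicates reporter induction.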

Test [8] can be described thus: qHTS assay to identify small molecule agonists of the peroxisome proliferator-activated receptor delta (PPARd) signaling pathway - cell viability counter screen (AID 743211). Further: nearly all actives have a fitted effect of over 55% in size. An outline of the steps:
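Viability was measured as CellTiter-Glo luminescence (30 min, room temperature) in the same wells as the beta-lactamase readout. GeneBLAzer PPARd UAS-bla HEK293H cells received compound after 5 h plating and were incubated 17 h at 37 C.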

The target in test [9] is Peroxisome proliferator-activated receptor delta (Homo sapiens) (UniProt Q03181). Description: qHTS assay to identify small molecule agonists of the peroxisome proliferator-activated receptor delta (PPARd) signaling pathway (AID 743212; calls by dose curve). An outline of the steps: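 HEK293H UAS-bla reporter cells, human PPARd system; compounds delivered in DMSO after 5 h plating, then at 37 C. Beta-lactamase FRET read, 2 h RT substrate step.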

A short description of test [10]: qHTS assay to identify small molecule antagonists of the peroxisome proliferator-activated receptor delta (PPARd) signaling pathway - cell viability counter screen (AID 743213). Further: nearly all actives have a fitted effect of over 50% in size. Further: potency means the concentration at half of the fitted maximal effect. The essentials:
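HEK293H PPARd UAS-bla cells, 5 h pre-incubation, compound + L165041 300 nM final, 17 h 37 C; B/G FRET substrate 2 h RT; then CellTiter-Glo 30 min RT, luminescence.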

In test [11] the target is Peroxisome proliferator-activated receptor delta (Homo sapiens) (UniProt Q03181). Description: qHTS assay to identify small molecule antagonists of the peroxisome proliferator-activated receptor delta (PPARd) signaling pathway (AID 743215; active means well fitted inhibition curve with a large enough effect in the signal ratio in the repeat runs, not every such curve was filed as active; the % refers to the signal ratio;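 further: cells stimulated with agonist L165041 at 300 nM final during compound exposure; series mostly up to about 62 µM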). The essentials: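 PPARd-bla HEK293H cells (UAS-bla reporter) preincubated 5 h, then given compound plus 300 nM final L165041 agonist for 17 h at 37 C. Beta-lactamase activity read by LiveBLAzer B/G FRET substrate fluorescence after 2 h at room temperature.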

A short description of test [12]: qHTS assay to identify small molecule agonists of the farnesoid-X-receptor (FXR) signaling pathway - cell viability counter screen (AID 743218). Further: nearly all actives have a fitted effect of over 45% in size. An outline of the steps:
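FXR-UAS-bla HEK 293T cells exposed to compounds for 16 h at 37C. Cytotoxicity read in the same wells by CellTiter-Glo luminescence after 30 min at room temperature, following the beta-lactamase FRET read.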

Test [13] can be described thus: qHTS assay to identify small molecule antagonists of the farnesoid-X-receptor (FXR) signaling pathway - cell viability counter screen (AID 743221; active means well fitted cell-killing curve with a large enough effect in the repeat runs, not every such curve was filed as active; further: nearly all actives have a fitted effect of over 50% in size). An outline of the steps: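 Cytotoxicity counter screen run in the FXR-bla reporter wells: HEK 293T cells exposed to compound with 50 uM (final) chenodeoxycholic acid for 16 h, 37 C, then viability measured by CellTiter-Glo luminescence after 30 min, room temperature.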

For test [14], the target named is Vitamin D3 receptor (Homo sapiens) (UniProt P11473). Kind of test: qHTS assay to identify small molecule agonists of the vitamin D receptor (VDR) signaling pathway (AID 743222; calls by dose curve). The essentials:
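VDR-bla cells plated 4 h at 37 C, then exposed to compounds for 16 h at 37 C. Beta-lactamase reporter activity measured by fluorescence after 2 h room-temperature loading with LiveBLAzer B/G FRET substrate.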

Test [15] shares this target. Kind of test: qHTS assay to identify small molecule antagonists of the vitamin D receptor (VDR) signaling pathway (AID 743223; active means well fitted inhibition curve with a large enough effect in the signal ratio in the repeat runs, not every such curve was filed as active; the % refers to the signal ratio). The essentials:
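Antagonist mode: compound added to VDR-bla cells alongside agonist 1alpha,25-dihydroxyvitamin D3 (3 nM final), incubation 16 h at 37C. Read-out is LiveBLAzer FRET fluorescence, 2 h at room temperature.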

Test [16] can be described thus: qHTS assay for small molecule agonists of the antioxidant response element (ARE) signaling pathway (AID 743202; active means well fitted activation curve with a large enough effect in the signal ratio in the repeat runs, not every such curve was filed as active; the % refers to the signal ratio). An outline of the steps: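 An ARE-responsive beta-lactamase gene stably integrated in HepG2 cells serves as reporter. After 5 h plating and 16 h compound incubation at 37 C, fluorescence of the B/G FRET substrate was measured.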
A short description of test [17]: qHTS assay for small molecule agonists of the antioxidant response element (ARE) signaling pathway - cell viability counter screen (AID 743203; calls by dose curve; further: nearly all actives have a fitted effect of over 55% in size). An outline of the steps: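 ARE-bla HepG2 cells were plated, rested 5 h at 37C/5% CO2, then exposed to compounds in DMSO for 16 h. Viability was read as CellTiter-Glo luminescence after 30 min at room temperature, in the same wells as the ARE screen.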

The nature of test [18]: qHTS assay for small molecule activators of the heat shock response signaling pathway - cell viability counter screen (AID 743209). Further: nearly all actives have a fitted effect of over 50% in size. An outline of the steps:
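HSE-bla HeLa cells plated overnight, then exposed to Tox21 compounds (23 nL in DMSO) for 5 h at 37 C. After the bla reporter read, CellTiter-Glo was added in the same wells and luminescence read after 30 min at room temperature.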

Test [19] addresses Bile acid receptor (Homo sapiens) (UniProt Q96RI1). Description: qHTS assay to identify small molecule antagonists of the farnesoid-X-receptor (FXR) signaling pathway (AID 743217; active means well fitted inhibition curve with a large enough effect in the signal ratio in the repeat runs, not every such curve was filed as active; the % refers to the signal ratio). The essentials:
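FXR-UAS-bla HEK 293T cells (beta-lactamase reporter) given compound plus chenodeoxycholic acid (50 uM final), 16 h at 37C. LiveBLAzer B/G FRET substrate added for 2 h at room temperature; fluorescence read.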

The target is the same in test [20]. Kind of test: qHTS assay to identify small molecule agonists of the farnesoid-X-receptor (FXR) signaling pathway (AID 743220; active means well fitted activation curve with a large enough effect in the signal ratio in the repeat runs, not every such curve was filed as active; the % refers to the signal ratio). The essentials:
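Beta-lactamase reporter under UAS control in GeneBLAzer FXR HEK 293T cells (5000/well) measured with LiveBLAzer FRET substrate after 2 h at room temperature. Compound exposure lasted 16 h at 37C.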

Chain of Peroxisome proliferator-activated receptor gamma (Homo sapiens) (P37231 whole entry, looked up): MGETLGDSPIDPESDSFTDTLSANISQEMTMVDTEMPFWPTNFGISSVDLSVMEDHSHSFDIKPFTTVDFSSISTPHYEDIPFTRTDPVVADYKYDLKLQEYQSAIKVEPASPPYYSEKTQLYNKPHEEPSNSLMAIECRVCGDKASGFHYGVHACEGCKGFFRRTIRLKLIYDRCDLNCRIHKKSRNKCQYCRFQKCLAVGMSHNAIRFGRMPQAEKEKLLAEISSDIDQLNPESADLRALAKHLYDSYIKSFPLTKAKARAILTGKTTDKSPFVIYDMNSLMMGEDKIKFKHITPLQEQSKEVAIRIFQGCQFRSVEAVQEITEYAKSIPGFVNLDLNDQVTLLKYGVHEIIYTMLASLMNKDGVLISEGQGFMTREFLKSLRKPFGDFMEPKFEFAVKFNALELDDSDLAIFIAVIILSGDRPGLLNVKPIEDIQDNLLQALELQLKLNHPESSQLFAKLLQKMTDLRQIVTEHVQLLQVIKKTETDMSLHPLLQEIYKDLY
Chain of Peroxisome proliferator-activated receptor delta (Homo sapiens) (Q03181 whole entry, looked up): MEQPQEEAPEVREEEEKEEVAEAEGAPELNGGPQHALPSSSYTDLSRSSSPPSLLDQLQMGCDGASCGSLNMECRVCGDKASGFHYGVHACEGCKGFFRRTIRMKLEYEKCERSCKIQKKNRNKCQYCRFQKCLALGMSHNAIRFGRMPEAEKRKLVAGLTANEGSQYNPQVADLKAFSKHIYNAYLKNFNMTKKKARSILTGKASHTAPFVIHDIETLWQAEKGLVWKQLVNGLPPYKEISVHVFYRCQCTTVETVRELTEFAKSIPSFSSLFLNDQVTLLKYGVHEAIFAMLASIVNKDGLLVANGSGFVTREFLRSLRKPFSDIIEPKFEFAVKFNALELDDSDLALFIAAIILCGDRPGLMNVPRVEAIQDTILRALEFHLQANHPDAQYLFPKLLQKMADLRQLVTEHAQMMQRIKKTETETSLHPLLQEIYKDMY
Chain of Vitamin D3 receptor (Homo sapiens) (P11473 whole entry, looked up): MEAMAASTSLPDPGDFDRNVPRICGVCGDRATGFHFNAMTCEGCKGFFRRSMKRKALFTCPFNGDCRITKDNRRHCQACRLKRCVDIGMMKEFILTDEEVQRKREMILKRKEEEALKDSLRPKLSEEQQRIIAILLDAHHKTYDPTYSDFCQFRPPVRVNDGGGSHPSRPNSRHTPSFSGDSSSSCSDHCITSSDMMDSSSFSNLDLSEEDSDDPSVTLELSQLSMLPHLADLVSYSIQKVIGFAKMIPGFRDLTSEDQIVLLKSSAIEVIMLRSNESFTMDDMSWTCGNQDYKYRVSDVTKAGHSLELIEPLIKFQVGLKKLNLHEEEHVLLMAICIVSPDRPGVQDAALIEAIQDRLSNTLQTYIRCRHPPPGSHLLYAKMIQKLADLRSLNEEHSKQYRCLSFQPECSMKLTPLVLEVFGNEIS
Chain of Aryl hydrocarbon receptor (Homo sapiens) (P35869 whole entry, looked up): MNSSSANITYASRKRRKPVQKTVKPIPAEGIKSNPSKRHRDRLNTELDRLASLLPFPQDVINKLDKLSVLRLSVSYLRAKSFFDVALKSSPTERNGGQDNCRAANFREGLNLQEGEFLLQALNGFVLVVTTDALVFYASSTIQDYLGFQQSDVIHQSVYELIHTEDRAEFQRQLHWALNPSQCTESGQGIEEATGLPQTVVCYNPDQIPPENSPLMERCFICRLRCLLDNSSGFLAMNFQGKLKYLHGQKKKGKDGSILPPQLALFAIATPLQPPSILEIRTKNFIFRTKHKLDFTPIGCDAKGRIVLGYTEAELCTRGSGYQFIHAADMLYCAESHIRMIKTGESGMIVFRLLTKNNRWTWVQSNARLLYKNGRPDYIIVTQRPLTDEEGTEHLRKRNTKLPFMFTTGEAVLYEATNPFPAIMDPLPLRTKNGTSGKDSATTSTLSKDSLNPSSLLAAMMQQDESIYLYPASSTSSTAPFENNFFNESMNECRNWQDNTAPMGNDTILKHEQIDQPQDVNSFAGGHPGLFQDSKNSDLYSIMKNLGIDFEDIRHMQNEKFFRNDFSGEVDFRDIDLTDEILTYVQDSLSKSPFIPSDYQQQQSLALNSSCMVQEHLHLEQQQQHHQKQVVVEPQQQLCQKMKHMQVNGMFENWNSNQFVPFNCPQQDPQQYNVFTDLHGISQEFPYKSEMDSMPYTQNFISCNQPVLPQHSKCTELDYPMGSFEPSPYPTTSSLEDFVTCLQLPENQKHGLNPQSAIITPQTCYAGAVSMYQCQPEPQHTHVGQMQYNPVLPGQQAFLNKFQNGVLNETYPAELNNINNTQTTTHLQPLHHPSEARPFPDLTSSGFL
Chain of Bile acid receptor (Homo sapiens) (Q96RI1 whole entry, looked up): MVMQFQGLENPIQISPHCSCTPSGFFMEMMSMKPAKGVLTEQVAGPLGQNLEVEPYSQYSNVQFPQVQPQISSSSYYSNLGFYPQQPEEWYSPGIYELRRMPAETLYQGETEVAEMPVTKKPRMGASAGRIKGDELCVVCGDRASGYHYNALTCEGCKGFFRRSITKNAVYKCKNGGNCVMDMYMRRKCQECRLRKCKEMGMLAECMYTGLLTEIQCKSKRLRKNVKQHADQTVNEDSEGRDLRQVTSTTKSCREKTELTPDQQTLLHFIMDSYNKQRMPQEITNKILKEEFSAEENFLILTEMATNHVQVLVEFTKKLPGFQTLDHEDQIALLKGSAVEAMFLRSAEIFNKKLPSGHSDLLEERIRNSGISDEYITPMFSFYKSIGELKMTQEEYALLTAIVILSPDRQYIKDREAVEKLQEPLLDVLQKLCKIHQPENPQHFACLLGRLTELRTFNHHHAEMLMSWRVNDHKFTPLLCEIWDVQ

Take `C[C@]12CC[C@H]3[C@@H](CCC4=CC(=O)CC[C@@H]43)[C@@H]1CC[C@@H]2OC(=O)CCc1ccccc1`: the Potency entry in test [1], in test [2], in test [3], in test [4], in test [5] and in test [6] was “inactive” each time. Also, the Potency result in test [7], in [8], in test [10], in test [11], in test [12] and in [13] was “inactive” each time. In addition, the Potency result in test [15] is “inactive”. In addition, the call in test [9] and in test [14] was inactive.

`CCSCc1ccccc1OC(=O)NC`: the Potency result in test [1], in test [2], in [3], in test [4], in [5] and in test [6] was “inactive” throughout. The Potency result in [16], in test [17], in [18], in [7], in test [8] and in test [11] was “inactive” each time. In addition, the Potency entry in test [19], in [12] and in [13] was “inactive” throughout. The outcome in [9], in test [20] and in [14] was inactive.

`CCOC(=O)c1cncn1C(C)c1ccccc1` (configuration not stated): the Potency result in [1], in test [2], in [3], in test [4], in test [5] and in test [6] was “inactive” each time. Moreover, the Potency entry in test [18], in test [8], in test [10], in [11], in test [12] and in [13] was “inactive” in each case. Also, in test [9], the molecule was called inactive.

For the molecule `CCCC[N+]1(C)[C@@H]2CC(OC(=O)[C@H](CO)c3ccccc3)C[C@H]1[C@@H]1O[C@@H]12` (some centres not stated), the Potency entry in test [1], in [2], in [3], in [4], in [5] and in test [6] was “inactive” throughout. The Potency entry in test [16], in [18], in [7], in test [8], in test [10] and in test [11] was “inactive” throughout. Moreover, the Potency result in test [12] is “inactive”. Moreover, the outcome in [9] and in test [20] was inactive.

Consider `CN[C@@H](C)[C@H](O)c1ccccc1`, for which the Potency result in [1], in test [2], in test [3], in test [4], in [5] and in test [6] was “inactive” throughout. Moreover, the Potency result in test [16], in [17], in [18], in [10] and in test [11] was “inactive” each time. The outcome in test [9], in [20] and in test [14] was inactive.

Turning to `C1CS1`, the Potency result in test [1], in test [2], in test [3], in [4], in test [5] and in test [6] was “inactive” in each case. The Potency entry in test [16], in test [17], in test [18], in test [7], in test [8] and in [10] was “inactive” throughout. In addition, the Potency result in test [11], in [12] and in test [13] was “inactive” in each case. Besides, in test [9], the molecule was called inactive.

With `C=CC(=O)NC(C)(C)CC(C)=O`, the Potency result in test [1], in test [2], in test [3], in test [4], in [6] and in test [17] was “inactive” each time. Moreover, the Potency entry in [7], in test [8], in test [10], in [11] and in test [12] was “inactive” throughout. In addition, the molecule was called inactive in [9] and in test [14].

On to `C[Si](Cn1cncn1)(c1ccc(F)cc1)c1ccc(F)cc1`, for which the Potency in [1] was 63.1 µM (active) and inactive; in test [3] it was 28.2 µM (active); in [10], 38.9 µM (active). In addition, the Potency result in test [2], in test [5], in test [6], in test [18], in test [7] and in [8] was “inactive” each time. The molecule was classed as inactive in test [9] and in test [20].

With `O=C(O)COc1cc(Cl)c(Cl)cc1Cl`, the Potency entry in [1], in test [2], in test [3], in test [4], in [6] and in test [17] was “inactive” in each case. Also, the Potency entry in test [18], in test [7], in [8], in [10], in [11] and in test [19] was “inactive” in each case. The Potency result in test [12], in test [13] and in test [15] was “inactive” each time. Besides, the result in test [20] and in [14] was inactive.
